The source of these data is PubChem BioAssay (NCATS).

Experiment [1] is described as follows: Cellular viability qHTS for adrenocortical cancer (ACC) cell line SW-13 (AID 1963989). Also: nearly all actives have a fitted effect of over 65% in size.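 As to activity (max response): cells grown in serum-free medium with ITS supplement; % is scaled to controls: 0 for no effect and ±100 for the full control effect.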 The conditions noted are these: SW-13 ACC cells viability, CellTiter-Glo, 48 h; activity (max response): hits give low values. In a few lines:
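SW-13 cells in ITS-supplemented serum-free DMEM were plated overnight, then exposed for 48 h at 37C to compound titrations (up to 46 uM final). Viability was read by CellTiter-Glo luminescence; four-parameter logistic fits gave IC50 and efficacy.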
Background: Quantitative high-throughput screening tests each substance at several concentrations.

A short description of experiment [2]: Cellular viability qHTS for adrenocortical cancer (ACC) cell line NCI-H295R (AID 1963990). Also: nearly all actives have a fitted effect of over 60% in size. In a few lines:
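Luminescent ATP read-out (CellTiter-Glo, 20 min RT) after 48 h drug exposure of NCI-H295R cells; a titration up to 46 uM final. Data normalized to doxorubicin (100% inhibition) and DMSO (0%); 4-parameter fit gives IC50, max response.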

The structures appear in SMILES notation. “And” between values parts separate entries of the source, which are not always exact repeats. Equal entries are not always repeated. Inconclusive results are not listed. Unmarked numbers belong to inactive results. The source made the active and inactive calls. Calls follow the shape of the dose curve; as a rule, active = well fitted cell-killing curve with a large enough effect; inconclusive = small, poorly fitted or top-dose-only effect; inactive = flat fitted curve, though single readings scatter.
Potency is read from the fitted curve at half-maximal effect.

Turning to `CC(C)(C)C(=O)CN1C(=O)[C@H](NC(=O)Nc2cccc(C(=O)O)c2)CN(C2CCCCC2)c2ccccc21`, in experiment [1], the activity (max response) is 11.5%. The Potency entry in experiment [2] was “inactive”.

For the compound `Cc1c(N)c(=O)n(-c2ccccc2)n1C`, in experiment [1], the activity (max response) is -4.39%. For the same compound, in experiment [2], the Potency result was “inactive”.

Consider `CC(=O)SCC(CC(=O)c1ccc(C)cc1)C(=O)O` (stereo unspecified), for which, in experiment [1], the activity (max response) is 11.5%. Also, the Potency result in experiment [2] was “inactive”.

As to `CCCCNc1ccc(C(=O)OCCN(CC)CC)cc1`, the activity (max response) in experiment [1] was -7.77%. The Potency result in experiment [2] is “inactive”.

In the case of `C[C@]12CC[C@@H]3c4ccc(O)cc4CC[C@H]3[C@@H]1CCC2=O`, the activity (max response) in experiment [1] is -14.1%. In addition, the Potency entry in experiment [2] is “inactive”.

Turning to `c1ccc2c(c1)CCCC2C1=NCCN1` (stereo unspecified), in experiment [1], the activity (max response) is 5.7%. Also, the Potency entry in experiment [2] is “inactive”.

Take `Oc1cccc(O)c1`: in experiment [1], the activity (max response) was 6.94%. In addition, in experiment [2], the Potency result is “inactive”.

Take `C/C(=C\c1csc(C)n1)[C@@H]1C[C@@H]2O[C@]2(C)CCC[C@H](C)[C@H](O)[C@@H](C)C(=O)C(C)(C)[C@@H](O)CC(=O)N1`: the Potency was 3.16 µM (active) in experiment [1] and 8.91 µM (active) in experiment [2].

`Cc1nnc(SCC2=C(C(=O)O)N3C(=O)[C@@H](NC(=O)Cn4cnnn4)[C@H]3SC2)s1`: the activity (max response) in experiment [1] was 10%. Further, the Potency result in experiment [2] is “inactive”.

In the case of `CC(C)[N+](C)(CCOC(=O)C1c2ccccc2Oc2ccccc21)C(C)C`, the activity (max response) in experiment [1] is -9.17%. Also, the Potency result in experiment [2] was “inactive”.

For the compound `CCN(CC)CCNC(=O)c1cc(Br)c(N)cc1OC`, the activity (max response) in experiment [1] was -8.12%. Moreover, the Potency entry in experiment [2] is “inactive”.

Take `CCCCCCCCCCC[C@@H](C[C@@H]1OC(=O)[C@H]1CCCCCC)OC(=O)[C@H](CC(C)C)NC=O`: in experiment [1], the activity (max response) is 4.97%. In addition, the Potency entry in experiment [2] was “inactive”.

With `COc1ccc(CCN(C)CCCC(C#N)(c2ccc(OC)c(OC)c2)C(C)C)cc1OC` (stereo unspecified), in experiment [1], the activity (max response) is -2.85% and -16.8%. In addition, the Potency result in experiment [2] is “inactive”.
